Sampled rows, rich in hits. Any-hit rate of the full collection: about 3.4%.
SMARCA2 activ = SMARCA2 (BRM) function activators, primary screen, cell-based, luminescence, high throughput; MG213 cells, MMTV-luciferase reporter, dexamethasone, overnight; activation, % at 9.1 µM; 370,000 tested, 1% active; AID 652017, 2013; in the data active means activation above about 7.8%;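 further: 0% = vehicle wells and 100% = reference activator wells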
HSF1 inhib = HSF1 inhibitors in luciferase reporter cells, primary screen, cell-based, NIH3T3, luminescence | 300,000 tested, 0.77% active | activity change, negative = inhibition, % at 7.5 µM (by protocol) | NIH3T3-HGL HSE-luciferase, MG132-induced, luminescence 8 h; hits give low values | AID 2098, 2009;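 active means more than half of replicate wells show activity change below -50%, luminescence cut by over half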;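 further: luciferase reports HSF-1 transcriptional activity via heat shock element; 0% = median of DMSO wells and -100% = zero luminescence signal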
PG9 binder = binders of HIV-1 gp120 antibody PG9, primary screen, biochemical, TR-FRET; inhibition, % at 6.7 µM; 360,000 tested, 0.43% active; HIV-1 gp120 / PG9 antibody interaction; TR-FRET gp120-PG9 antibody binding; in the data active means inhibition above about 8.5%
AI-2 QS modul = Vibrio harveyi AI-2 quorum sensing modulators, primary screen, JMH597 strain, luminescence/OD600 ratio; activity change, % at 7.5 µM; AID 2094, 2009; 300,000 tested, 0.4% active; Vibrio harveyi JMH597 AI-2 luminescence/OD600 ratio, 9 h; hits give low values; strain lacks LuxN and CqsS sensors; 0 = neutral-control median; in the data active means activity change below about -75%, passing the limit was not always enough;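 further: luminescence divided by OD600 gain over 9 h not by final OD600 alone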
GAA850 FXN act = FXN promoter activators, primary screen, cell-based, luciferase luminescence, HEK293 lucGAA850; HEK293 lucGAA850 FXN promoter luciferase reporter, 24 h; percent of 10 µM SAHA response; activation, % at 6 µM; 360,000 tested, 0.56% active; AID 540364, 2011;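 active means activation above the average of all compounds screened plus 3 SD, cutoff fixed separately per campaign, cut at about 7.5% in these data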;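 further: 0% = DMSO wells and 100% = 10 µM SAHA wells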
HSP90 inh = HSP90 inhibitors, primary screen, cell lysate, luminescence; Heat shock protein HSP 90 (rabbit reticulocyte lysate; luciferase refolding); Rabbit reticulocyte lysate, luciferase refolding luminescence, 3 h; inhibition, % at 5.6 µM; 290,000 tested, 0.91% active; AID 1789, 2009;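 active means inhibition above the screen-wide mean plus 3 SD, computed separately per campaign, cut at about 16% in these data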;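 further: 0% = DMSO wells and 100% = 60 µM geldanamycin wells; inhibitors lower the luminescence because luciferase stays unfolded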
PG9 bind confirm = binders of anti-gp120 antibody PG9, confirmation, biochemical, TR-FRET; AID 651571, 2012; inhibition, % at 6.7 µM; shares compounds with PG9 binder; TR-FRET PG9 antibody binding; 1,500 tested, 90% active; in the data active means inhibition above about 9%
PGV04 Ab binding = binders of control antibody PGV04, counter-screen for PG9 antibody binder project, biochemical, TR-FRET, distinct HIV envelope site | shares compounds with PG9 binder | TR-FRET PGV04 antibody-gp120 binding | inhibition, % at 6.7 µM | 1,500 tested, 95% active | AID 651604, 2012; in the data active means inhibition above about 9.5%
PG9 binder DR = small-molecule binders of antibody PG9, dose response, biochemical, TR-FRET, HIV-1 gp120 antibody; TR-FRET PG9 antibody-gp120 binding inhibition; IC50, µM; 95 tested, under 10 active; shares compounds with PG9 binder; AID 651848, 2012; in the data active means IC50 below about 10 µM
PGV04 DR counter = binders of control antibody PGV04, dose response, counter-screen for PG9 antibody binder project, biochemical, TR-FRET, distinct HIV envelope site; IC50, µM; AID 651937, 2012; shares compounds with PG9 binder; 95 tested, 20% active; TR-FRET binding to control antibody PGV04
PG126 DR counter = binders of control antibody PG126, dose response, counter-screen for PG9 antibody binder project, biochemical, TR-FRET, distinct HIV envelope site; shares compounds with PG9 binder; TR-FRET binding to antibody PG126, counterscreen; IC50, µM; 95 tested, 20% active
Numbers without * were called inactive; i = inactive; / = no result given. Unless noted, no stated cut-off is given here; in the data, active means IC50 below about 9 µM; inactive means the rest.

SMILES	SMARCA2 activ	HSF1 inhib	PG9 binder	AI-2 QS modul	GAA850 FXN act	HSP90 inh	PG9 bind confirm	PGV04 Ab binding	others
Cc1ccc(S(=O)(=O)N2CCN(C(=O)CCCOc3ccc(Cl)cc3C)CC2)cc1	-4	7	0	-7	-3	/	/	/
Cc1cc(C)c2nc(SCC(=O)N3CC(=O)Nc4ccccc43)c(C#N)cc2c1	3	14	13*	12	2	-1	11*	24*
COc1ccc(C(=O)COC(=O)c2cc(=O)[nH]c3ccccc23)c(OC)c1	1	30	46*	5	6	/	50*	78*
C[C@@H]1CN([C@@H](C)CO)C(=O)CCCn2cc(nn2)CO[C@H]1CN(C)C(=O)Cc1ccccc1	-5	/	-1	/	/	/	/	/
COc1cccc(C=NNc2nnc(NN=Cc3cccc(OC)c3OC)c3ccccc23)c1OC	-3	/	-2	/	-3	/	/	/
Nc1ccn([C@@H]2O[C@H](C(=O)N3CCN(CCO)CC3)[C@@H](O)[C@H]2O)c(=O)n1	1	/	-3	/	/	/	/	/
CC(C)C[C@@H]1O[C@H](CCc2ccccc2)Cc2[nH][nH]c(=O)c21	0	/	0	/	/	/	/	/
Cc1cc(N2CCN(C(=O)OC(C)(C)C)C[C@H]2C)ccc1N1CCS(=O)(=O)CC1	-2	/	0	/	/	/	/	/
COC(=O)c1ccccc1NC(=O)CSc1nc2ncccc2[nH]1	0	-3	0	32	2	-1	/	/
C=CCn1c(=S)[nH]c2scc(-c3cccs3)c2c1=O	-2	/	9.3*	-1	2	0	9.8*	10*
COC(=O)N(NC(=O)C(O)(CCC(C)C)CCC(C)C)c1ccccc1	0	4	-1	22	-3	1	/	/
c1ccc2c(c1)oc1c(Nc3ccc4c(c3)OCO4)ncnc12	0	25	2	15	7	0	/	/
O=C(N/N=C/c1ccccn1)c1cc(-c2ccncc2)nc2ccccc12	-4	-10	15*	27	-2	-6	19*	34*
CC(C)c1nnc(NC(=O)c2ccc3ccccc3c2)s1	5	46	11*	17	7	3	18*	32*
COc1ccc(C(=O)COC(=O)c2cccc(-n3cnnn3)c2)c(OC)c1	5	10	18*	9	2	/	6	9
NS(=O)(=O)c1ccc(CCNC(=O)c2ccc(-c3ccccc3)cc2)cc1	-2	-4	12*	12	0	-2	21*	14*	PG9 binder DR=>67;PGV04 DR counter=>67;PG126 DR counter=>67
COc1ccc2c(C)cc(SCC(=O)Nc3cccnc3Cl)nc2c1	-1	7	1	1	3	0	/	/
Cc1ccccc1NC(=O)CSc1nnc(-c2ccccc2)n1-c1ccccc1	1	-4	37*	14	-5	-3	4	6
Cc1ccc(NC(=O)COC(=O)c2ccc(-n3cccn3)cc2)cc1C	-1	/	13*	/	1	/	18*	29*
O=C(Nc1ccc(F)cc1Cl)c1ccc2c(=O)n3c(nc2c1)CCCCC3	-1	3	29*	5	1	2	30*	9.7*	PG9 binder DR=>67;PGV04 DR counter=i;PG126 DR counter=i
O=C1CCC(C(=O)N2CCC(CO)CC2)CN1Cc1ccc(Cl)cc1 (configuration not stated)	-2	-9	-1	21	2	4	/	/
Cc1ccc(C(=O)N2CCC[C@@H]2C(=O)N2CCC[C@@H]2C(=O)NCc2ccccc2)cc1	-2	/	1	/	/	/	/	/
Cc1ccccc1CN1[C@@H](C)[C@H](c2ccccc2)Oc2cccc(N3CCCC3)c2S1(=O)=O	-5	/	0	/	/	/	/	/
CC(C(=O)NCc1ccco1)n1nc(-c2ccccc2)c2cc(Cl)ccc21 (configuration not stated)	-1	3	9.9*	29	-1	-2	14*	22*
CCCCS(=O)(=O)NCC1CCN(C(=O)C(=O)c2cc3ccccc3o2)CC1	-5	/	-1	/	/	/	/	/
SMILES	SMARCA2 activ	HSF1 inhib	PG9 binder	AI-2 QS modul	GAA850 FXN act	HSP90 inh	PG9 bind confirm	PGV04 Ab binding	others
CS(=O)(=O)c1cc(N2CCOCC2)ccc1CNC[C@H]1O[C@@H](n2cnc3c(=O)[nH]c(N)nc32)[C@H](O)[C@@H]1O	1	/	-2	/	/	/	/	/
C=CCn1c(SCC(=O)O)nnc1-c1ccco1	-2	/	/	/	/	/	/	/
O=C(NCc1cccc2ccccc12)c1cccs1	4	/	-2	/	2	/	/	/
O=c1[nH]c2cc3c(cc2cc1C(c1nnnn1C1CCCC1)N1CCSCC1)OCCO3 (configuration not stated)	2	-11	21*	6	1	2	42*	29*	PG9 binder DR=i;PGV04 DR counter=8*;PG126 DR counter=7.8*
CCn1c(=O)c(C(=O)Nc2ccccc2S(N)(=O)=O)c(O)c2ccccc21	5	4	15*	9	2	-1	7	14*
O=c1ccc(-c2ccc(S(=O)(=O)N3CCN(c4ccccc4)CC3)o2)n[nH]1	0	-3	25*	17	1	-1	43*	48*
CCn1c(=S)[nH]c2nc3c(cc2c1=O)CCCC3	-2	12	22*	16	-1	-2	10*	9.9*	PG9 binder DR=>67;PGV04 DR counter=i;PG126 DR counter=i
CC(C)c1ccc(-c2c(C#N)c(N)nc(SCC(=O)N3CCCCC3)c2C#N)cc1	0	12	42*	8	1	1	69*	66*	PG9 binder DR=6*;PGV04 DR counter=3.4*;PG126 DR counter=4*
COC(=O)c1ccc(N2C(=O)CC(N3CCOCC3)C2=O)cc1 (configuration not stated)	2	-4	13*	12	1	1	7	9.3*

High-throughput results as filed in PubChem BioAssay.
